# Columns and labels:
# Assay in all cases: DAPPL (digital affinity profiling via proximity ligation, sequencing); 10 mM Tris-HCl pH 7.5, 50 mM NaCl, 1 mM DTT, 4% glycerol, room temperature, 30 min; GST-TFs on glutathione beads, 16-mer random dsDNA library, 0.1% formaldehyde crosslink after washing; high values mean tight binding
# FEV = molecular target: T1, FEV (Homo sapiens, UniProt Q99581 1-238); conditions: protein: recombinant; tags: N-terminal GST; dsDNA, one strand shown
# T1 sequence: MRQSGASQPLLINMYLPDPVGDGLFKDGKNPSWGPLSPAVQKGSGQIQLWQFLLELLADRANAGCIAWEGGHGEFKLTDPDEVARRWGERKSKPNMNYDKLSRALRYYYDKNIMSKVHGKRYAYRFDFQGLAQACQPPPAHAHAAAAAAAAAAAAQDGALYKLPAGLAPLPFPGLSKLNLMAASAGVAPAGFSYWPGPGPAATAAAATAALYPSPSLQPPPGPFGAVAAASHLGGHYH
# In short: (§1)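 Sequencing on an Illumina NextSeq500 followed washing, crosslinking with 0.1% formaldehyde, proximity ligation (BsaI/T4 ligase, 1 h, 37 °C) and PCR amplification of pools that had been incubated for 30 min at room temperature with 200 nmole of a random double-stranded 16-mer DNA library in Tris/NaCl/DTT/glycerol buffer. Each pool held DNA-barcoded human transcription factors, expressed in yeast as GST fusions and captured on glutathione beads, plus a tag-only sample. Binding signal is a hexamer's read frequency for a factor divided by its frequency in the tag-only sample.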
# ETV5 = ETV5 (Homo sapiens, UniProt P41161 1-510); conditions: protein: recombinant; tags: N-terminal GST; dsDNA, one strand shown
# In short: as §1
# HSF1 = HSF1 (Homo sapiens, UniProt Q00613 1-529); conditions: protein: recombinant; tags: N-terminal GST; chain copies: 3; dsDNA, one strand shown
# In short: as §1
# SPIC = molecular target: T2, SPIC (Homo sapiens, UniProt Q8N5J4 1-248); conditions: protein: recombinant; tags: N-terminal GST; dsDNA, one strand shown
# T2 sequence: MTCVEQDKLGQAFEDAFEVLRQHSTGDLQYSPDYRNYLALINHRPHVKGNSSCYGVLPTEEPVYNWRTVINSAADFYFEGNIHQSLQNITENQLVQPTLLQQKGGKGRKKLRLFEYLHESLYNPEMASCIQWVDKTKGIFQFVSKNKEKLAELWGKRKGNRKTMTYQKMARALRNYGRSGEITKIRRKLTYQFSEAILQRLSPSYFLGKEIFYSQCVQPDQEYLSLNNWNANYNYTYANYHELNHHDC
# In short: as §1
# ELF4 = ELF4 (Homo sapiens, UniProt Q99607 1-663); conditions: protein: recombinant; tags: N-terminal GST; dsDNA, one strand shown
# In short: as §1
# ELK4 = molecular target: T3, ELK4 (Homo sapiens, UniProt P28324-2 1-405); conditions: protein: recombinant; tags: N-terminal GST; dsDNA, one strand shown
# T3 sequence: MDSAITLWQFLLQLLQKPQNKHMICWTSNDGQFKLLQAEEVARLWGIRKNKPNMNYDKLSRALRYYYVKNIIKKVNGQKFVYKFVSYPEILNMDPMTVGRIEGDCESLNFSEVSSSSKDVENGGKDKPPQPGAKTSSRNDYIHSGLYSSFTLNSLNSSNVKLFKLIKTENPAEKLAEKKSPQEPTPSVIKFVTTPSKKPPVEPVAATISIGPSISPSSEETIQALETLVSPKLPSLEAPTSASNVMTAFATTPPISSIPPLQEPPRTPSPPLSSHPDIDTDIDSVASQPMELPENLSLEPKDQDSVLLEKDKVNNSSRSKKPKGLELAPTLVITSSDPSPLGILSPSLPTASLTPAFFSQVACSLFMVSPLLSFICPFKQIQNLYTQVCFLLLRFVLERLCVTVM
# In short: as §1
# ETV2 = molecular target: T4, ETV2 (Homo sapiens, UniProt O00321 1-342); conditions: protein: recombinant; tags: N-terminal GST; dsDNA, one strand shown
# T4 sequence: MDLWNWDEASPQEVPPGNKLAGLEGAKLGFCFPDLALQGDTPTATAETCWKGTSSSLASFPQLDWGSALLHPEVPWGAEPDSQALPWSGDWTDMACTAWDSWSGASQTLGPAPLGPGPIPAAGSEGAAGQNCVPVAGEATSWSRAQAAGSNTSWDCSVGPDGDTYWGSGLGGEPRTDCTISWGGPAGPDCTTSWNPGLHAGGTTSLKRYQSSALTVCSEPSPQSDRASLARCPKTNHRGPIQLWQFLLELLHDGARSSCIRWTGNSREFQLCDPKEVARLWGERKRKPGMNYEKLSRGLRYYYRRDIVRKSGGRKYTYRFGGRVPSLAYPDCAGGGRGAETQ
# In short: as §1
# ELF3 = molecular target: T5, ELF3 (Homo sapiens, UniProt P78545 1-371); conditions: protein: recombinant; tags: N-terminal GST; dsDNA, one strand shown
# T5 sequence: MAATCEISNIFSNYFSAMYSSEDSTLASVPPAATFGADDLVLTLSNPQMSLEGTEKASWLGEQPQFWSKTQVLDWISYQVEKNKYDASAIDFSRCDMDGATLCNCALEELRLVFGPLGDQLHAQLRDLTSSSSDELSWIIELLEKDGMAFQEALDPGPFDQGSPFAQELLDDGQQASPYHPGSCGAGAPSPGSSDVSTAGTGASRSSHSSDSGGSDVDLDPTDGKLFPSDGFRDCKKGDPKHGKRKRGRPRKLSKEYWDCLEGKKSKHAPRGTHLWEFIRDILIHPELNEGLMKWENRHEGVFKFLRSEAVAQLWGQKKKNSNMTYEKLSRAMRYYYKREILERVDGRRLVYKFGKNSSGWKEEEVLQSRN
# In short: as §1
# CRX = CRX (Homo sapiens, UniProt O43186 1-299); conditions: protein: recombinant; tags: N-terminal GST; dsDNA, one strand shown
# In short: as §1
# ETV1 = ETV1 (Homo sapiens, UniProt P50549 1-477); conditions: protein: recombinant; tags: N-terminal GST; dsDNA, one strand shown
# In short: as §1
# ERF = molecular target: T6, ERF (Homo sapiens, UniProt P50548 1-548); conditions: protein: recombinant; tags: N-terminal GST; dsDNA, one strand shown
# T6 sequence: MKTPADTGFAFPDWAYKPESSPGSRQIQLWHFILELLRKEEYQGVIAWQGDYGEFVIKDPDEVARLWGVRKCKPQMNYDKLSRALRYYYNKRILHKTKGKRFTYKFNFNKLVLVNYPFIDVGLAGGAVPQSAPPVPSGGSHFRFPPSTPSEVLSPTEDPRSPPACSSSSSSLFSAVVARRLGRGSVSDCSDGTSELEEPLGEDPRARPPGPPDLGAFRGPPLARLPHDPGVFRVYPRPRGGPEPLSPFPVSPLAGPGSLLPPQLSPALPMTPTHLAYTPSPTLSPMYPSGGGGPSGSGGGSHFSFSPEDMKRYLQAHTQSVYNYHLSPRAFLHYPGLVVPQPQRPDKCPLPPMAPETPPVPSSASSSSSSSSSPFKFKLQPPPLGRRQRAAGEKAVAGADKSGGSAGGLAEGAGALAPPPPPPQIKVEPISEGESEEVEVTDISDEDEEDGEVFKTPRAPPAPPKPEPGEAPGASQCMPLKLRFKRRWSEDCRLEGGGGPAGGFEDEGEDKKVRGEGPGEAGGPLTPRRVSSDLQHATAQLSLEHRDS
# In short: as §1
# ETV3L = molecular target: T7, ETV3L (Homo sapiens, UniProt Q6ZN32 1-361); conditions: protein: recombinant; tags: N-terminal GST; dsDNA, one strand shown
# T7 sequence: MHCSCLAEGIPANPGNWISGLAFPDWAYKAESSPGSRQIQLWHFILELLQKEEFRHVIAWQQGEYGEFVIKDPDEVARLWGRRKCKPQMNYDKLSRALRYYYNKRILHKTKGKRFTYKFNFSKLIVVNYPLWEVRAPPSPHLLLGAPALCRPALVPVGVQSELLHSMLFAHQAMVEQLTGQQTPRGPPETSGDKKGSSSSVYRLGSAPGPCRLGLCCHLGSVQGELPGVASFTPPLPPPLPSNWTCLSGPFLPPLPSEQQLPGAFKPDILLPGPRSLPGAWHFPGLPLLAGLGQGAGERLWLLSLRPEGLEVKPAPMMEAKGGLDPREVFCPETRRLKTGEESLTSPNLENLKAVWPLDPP
# In short: as §1
# ETS2 = molecular target: T8, ETS2 (Homo sapiens, UniProt P15036 1-469); conditions: protein: recombinant; tags: N-terminal GST; dsDNA, one strand shown
# T8 sequence: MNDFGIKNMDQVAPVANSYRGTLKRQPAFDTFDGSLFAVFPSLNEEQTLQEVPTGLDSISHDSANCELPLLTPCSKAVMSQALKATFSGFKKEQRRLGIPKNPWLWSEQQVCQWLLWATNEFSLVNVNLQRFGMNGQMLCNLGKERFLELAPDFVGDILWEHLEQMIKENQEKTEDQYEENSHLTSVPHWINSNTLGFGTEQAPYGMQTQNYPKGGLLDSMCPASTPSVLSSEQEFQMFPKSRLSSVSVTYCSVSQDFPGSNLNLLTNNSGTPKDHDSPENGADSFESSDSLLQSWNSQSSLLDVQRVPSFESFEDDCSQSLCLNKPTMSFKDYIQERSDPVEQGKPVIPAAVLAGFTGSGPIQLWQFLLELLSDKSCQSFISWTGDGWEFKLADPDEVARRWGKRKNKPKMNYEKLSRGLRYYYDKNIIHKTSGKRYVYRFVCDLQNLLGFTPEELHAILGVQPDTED
# In short: as §1
# SPDEF = molecular target: T9, SPDEF (Homo sapiens, UniProt O95238 1-335); conditions: protein: recombinant; tags: N-terminal GST; dsDNA, one strand shown
# T9 sequence: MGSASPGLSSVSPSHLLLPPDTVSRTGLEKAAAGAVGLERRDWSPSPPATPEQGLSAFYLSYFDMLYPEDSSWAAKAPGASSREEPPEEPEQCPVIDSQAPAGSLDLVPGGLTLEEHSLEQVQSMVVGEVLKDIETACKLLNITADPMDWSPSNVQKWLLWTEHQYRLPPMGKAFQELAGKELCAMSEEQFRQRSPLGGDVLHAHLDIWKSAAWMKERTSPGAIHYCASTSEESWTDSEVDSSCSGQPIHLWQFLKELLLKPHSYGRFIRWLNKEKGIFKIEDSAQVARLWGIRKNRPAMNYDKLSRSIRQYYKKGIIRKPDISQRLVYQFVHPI
# In short: as §1
# ETV7 = molecular target: T10, ETV7 (Homo sapiens, UniProt Q9Y603 1-341); conditions: protein: recombinant; tags: N-terminal GST; dsDNA, one strand shown
# T10 sequence: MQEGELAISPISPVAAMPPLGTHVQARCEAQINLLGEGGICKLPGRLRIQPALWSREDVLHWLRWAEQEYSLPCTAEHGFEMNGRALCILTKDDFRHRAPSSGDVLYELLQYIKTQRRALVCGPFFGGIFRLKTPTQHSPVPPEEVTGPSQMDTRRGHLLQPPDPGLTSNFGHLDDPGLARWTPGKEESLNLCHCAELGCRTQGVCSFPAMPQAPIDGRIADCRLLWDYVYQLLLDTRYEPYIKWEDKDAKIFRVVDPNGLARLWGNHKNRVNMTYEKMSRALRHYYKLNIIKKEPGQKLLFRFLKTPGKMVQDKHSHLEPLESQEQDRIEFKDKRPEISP
# In short: as §1
# ELF5 = molecular target: T11, ELF5 (Homo sapiens, UniProt Q9UKW6-2 1-255); conditions: protein: recombinant; tags: N-terminal GST; dsDNA, one strand shown
# T11 sequence: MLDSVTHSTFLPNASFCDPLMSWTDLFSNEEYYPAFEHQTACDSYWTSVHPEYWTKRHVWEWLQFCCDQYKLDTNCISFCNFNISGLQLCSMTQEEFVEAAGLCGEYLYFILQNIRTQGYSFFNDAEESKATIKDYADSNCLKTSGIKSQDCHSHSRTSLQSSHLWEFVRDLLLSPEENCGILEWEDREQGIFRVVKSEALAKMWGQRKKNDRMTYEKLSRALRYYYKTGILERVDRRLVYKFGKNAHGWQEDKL
# In short: as §1
# ETV3 = molecular target: T12, ETV3 (Homo sapiens, UniProt P41162-2 1-143); conditions: protein: recombinant; tags: N-terminal GST; dsDNA, one strand shown
# T12 sequence: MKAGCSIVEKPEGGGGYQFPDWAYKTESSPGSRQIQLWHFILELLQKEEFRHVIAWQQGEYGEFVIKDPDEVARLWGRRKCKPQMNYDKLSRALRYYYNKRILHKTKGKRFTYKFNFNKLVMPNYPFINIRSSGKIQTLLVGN
# In short: as §1
# ETV6 = ETV6 (Homo sapiens, UniProt P41212 1-452); conditions: protein: recombinant; tags: N-terminal GST; dsDNA, one strand shown
# In short: as §1
# Chain of ETV5 (P41161 whole entry): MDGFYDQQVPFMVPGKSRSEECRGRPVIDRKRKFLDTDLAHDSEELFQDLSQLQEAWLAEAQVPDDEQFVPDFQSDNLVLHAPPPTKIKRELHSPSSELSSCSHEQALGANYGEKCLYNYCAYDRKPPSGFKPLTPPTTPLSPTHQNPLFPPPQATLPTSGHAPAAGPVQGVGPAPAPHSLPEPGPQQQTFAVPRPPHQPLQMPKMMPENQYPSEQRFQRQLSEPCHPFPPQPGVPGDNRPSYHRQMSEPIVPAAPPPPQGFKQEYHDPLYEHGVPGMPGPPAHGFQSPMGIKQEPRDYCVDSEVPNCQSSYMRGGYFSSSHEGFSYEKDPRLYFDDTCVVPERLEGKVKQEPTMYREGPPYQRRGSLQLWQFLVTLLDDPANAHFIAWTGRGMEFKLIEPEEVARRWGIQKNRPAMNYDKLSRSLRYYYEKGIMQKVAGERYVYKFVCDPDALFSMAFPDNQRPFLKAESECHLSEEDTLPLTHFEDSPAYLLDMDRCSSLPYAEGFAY
# Chain of ETV6 (P41212 whole entry): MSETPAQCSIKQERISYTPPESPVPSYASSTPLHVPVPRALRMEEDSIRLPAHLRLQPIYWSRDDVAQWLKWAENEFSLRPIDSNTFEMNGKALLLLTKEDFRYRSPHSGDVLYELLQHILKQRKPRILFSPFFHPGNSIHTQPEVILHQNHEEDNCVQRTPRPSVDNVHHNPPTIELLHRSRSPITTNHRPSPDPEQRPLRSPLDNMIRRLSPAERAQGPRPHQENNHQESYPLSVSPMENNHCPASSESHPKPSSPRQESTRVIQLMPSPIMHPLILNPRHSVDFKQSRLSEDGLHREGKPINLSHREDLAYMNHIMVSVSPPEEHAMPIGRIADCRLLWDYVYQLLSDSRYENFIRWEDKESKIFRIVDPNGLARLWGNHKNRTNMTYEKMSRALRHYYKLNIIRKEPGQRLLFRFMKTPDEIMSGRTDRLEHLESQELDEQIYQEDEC
# Chain of ETV1 (P50549 whole entry): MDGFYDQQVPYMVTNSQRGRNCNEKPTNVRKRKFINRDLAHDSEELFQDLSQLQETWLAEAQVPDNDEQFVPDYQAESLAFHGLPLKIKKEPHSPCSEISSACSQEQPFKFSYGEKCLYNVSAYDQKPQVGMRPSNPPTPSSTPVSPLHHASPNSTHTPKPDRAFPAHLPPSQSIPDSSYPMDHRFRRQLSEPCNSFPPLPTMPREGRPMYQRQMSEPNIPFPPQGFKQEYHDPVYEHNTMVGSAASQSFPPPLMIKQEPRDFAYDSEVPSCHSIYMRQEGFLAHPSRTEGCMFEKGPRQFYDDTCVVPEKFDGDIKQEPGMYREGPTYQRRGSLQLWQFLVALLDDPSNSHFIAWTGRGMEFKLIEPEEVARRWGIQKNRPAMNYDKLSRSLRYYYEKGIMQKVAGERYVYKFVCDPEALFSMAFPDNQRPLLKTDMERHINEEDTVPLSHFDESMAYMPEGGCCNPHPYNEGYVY
# Chain of HSF1 (Q00613 whole entry): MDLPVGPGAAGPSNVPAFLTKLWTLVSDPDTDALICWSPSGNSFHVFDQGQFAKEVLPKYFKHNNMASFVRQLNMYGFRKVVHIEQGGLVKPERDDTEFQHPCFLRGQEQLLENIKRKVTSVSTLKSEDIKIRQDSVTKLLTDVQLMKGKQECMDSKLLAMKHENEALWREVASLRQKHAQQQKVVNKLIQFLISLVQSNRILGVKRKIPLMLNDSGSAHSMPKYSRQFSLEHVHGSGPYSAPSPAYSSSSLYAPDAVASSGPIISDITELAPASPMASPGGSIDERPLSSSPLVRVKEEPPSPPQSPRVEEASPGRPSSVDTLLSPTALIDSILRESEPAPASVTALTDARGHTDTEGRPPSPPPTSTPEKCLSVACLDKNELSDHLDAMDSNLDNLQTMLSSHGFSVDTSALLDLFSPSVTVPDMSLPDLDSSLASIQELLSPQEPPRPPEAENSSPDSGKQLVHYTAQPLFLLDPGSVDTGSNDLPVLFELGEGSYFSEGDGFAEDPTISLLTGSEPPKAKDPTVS
# Chain of ELF4 (Q99607 whole entry): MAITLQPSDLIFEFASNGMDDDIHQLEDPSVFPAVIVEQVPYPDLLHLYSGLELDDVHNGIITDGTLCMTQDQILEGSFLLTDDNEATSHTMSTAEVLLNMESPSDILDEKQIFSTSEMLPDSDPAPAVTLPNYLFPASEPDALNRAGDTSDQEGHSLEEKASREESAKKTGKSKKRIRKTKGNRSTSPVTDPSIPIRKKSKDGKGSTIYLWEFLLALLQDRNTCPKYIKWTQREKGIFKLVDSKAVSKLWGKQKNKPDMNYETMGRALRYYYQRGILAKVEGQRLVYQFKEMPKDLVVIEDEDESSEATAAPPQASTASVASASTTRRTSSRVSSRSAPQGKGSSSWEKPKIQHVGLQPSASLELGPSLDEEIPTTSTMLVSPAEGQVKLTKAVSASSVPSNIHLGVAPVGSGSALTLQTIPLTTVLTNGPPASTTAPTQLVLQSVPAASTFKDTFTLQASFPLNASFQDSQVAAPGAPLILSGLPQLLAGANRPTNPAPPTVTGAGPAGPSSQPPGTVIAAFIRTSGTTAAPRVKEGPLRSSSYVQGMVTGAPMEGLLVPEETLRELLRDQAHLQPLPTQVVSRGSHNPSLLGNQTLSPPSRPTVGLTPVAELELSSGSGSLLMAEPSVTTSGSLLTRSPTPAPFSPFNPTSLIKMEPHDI
# Chain of CRX (O43186 whole entry): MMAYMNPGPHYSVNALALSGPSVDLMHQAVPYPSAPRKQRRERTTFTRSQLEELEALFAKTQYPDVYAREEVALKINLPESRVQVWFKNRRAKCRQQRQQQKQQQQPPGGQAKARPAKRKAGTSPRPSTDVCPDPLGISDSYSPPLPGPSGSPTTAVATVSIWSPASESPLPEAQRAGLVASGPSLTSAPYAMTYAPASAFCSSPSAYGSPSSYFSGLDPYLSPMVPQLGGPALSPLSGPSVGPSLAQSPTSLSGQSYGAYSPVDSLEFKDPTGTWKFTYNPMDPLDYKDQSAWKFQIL
sequence,measurement,setting,value
CCTACA,binding signal,FEV,"1.18 fold enrichment (6-mer frequency, TF over GST control)"
same,binding signal,ETV5,"1.26 fold enrichment (6-mer frequency, TF over GST control)"
same,binding signal,HSF1,"1.07 fold enrichment (6-mer frequency, TF over GST control)"
same,binding signal,SPIC,"1.35 fold enrichment (6-mer frequency, TF over GST control)"
same,binding signal,ELF4,"1.22 fold enrichment (6-mer frequency, TF over GST control)"
same,binding signal,ELK4,"1.31 fold enrichment (6-mer frequency, TF over GST control)"
same,binding signal,ETV2,"1.13 fold enrichment (6-mer frequency, TF over GST control)"
same,binding signal,ELF3,"1.13 fold enrichment (6-mer frequency, TF over GST control)"
same,binding signal,CRX,"1.01 fold enrichment (6-mer frequency, TF over GST control)"
same,binding signal,ETV1,"1.16 fold enrichment (6-mer frequency, TF over GST control)"
same,binding signal,ERF,"1.23 fold enrichment (6-mer frequency, TF over GST control)"
same,binding signal,ETV3L,"1.35 fold enrichment (6-mer frequency, TF over GST control)"
same,binding signal,ETS2,"1.19 fold enrichment (6-mer frequency, TF over GST control)"
same,binding signal,SPDEF,"1.17 fold enrichment (6-mer frequency, TF over GST control)"
same,binding signal,ETV7,"1.15 fold enrichment (6-mer frequency, TF over GST control)"
same,binding signal,ELF5,"1.41 fold enrichment (6-mer frequency, TF over GST control)"
same,binding signal,ETV3,"1.29 fold enrichment (6-mer frequency, TF over GST control)"
same,binding signal,ETV6,"1.29 fold enrichment (6-mer frequency, TF over GST control)"

# Reference: publication PMC7862700, “An all-to-all approach to the identification of sequence-specific readers for epigenetic DNA modifications on cytosine”
